Bioassay records (PubChem)
hNpr1 antagonist: human Npr1 receptor antagonism; AID 1347048; P16066; HEK293 hNpr1 GloSensor cGMP, ANP-stimulated luminescence; Potency, µM (highest dose often 46.3 µM), most hits filed as inhibitors; 76,000 tested, 1.6% active; calls by dose curve; note: nearly all actives have a fitted effect of over 60% in size
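HEK293 cells stably expressing human Npr1 and cGMP GloSensor pGS-40F, loaded 2 h with 2% GloSensor reagent, given compound 30 min at room temperature. Luminescence read before and 20 min after 0.1 nM hNppA.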
Luciferase inh: blocks purified firefly luciferase enzyme activity | P08659 | purified P. pyralis luciferase, luminescence, biochemical | Potency, µM (highest dose often 115 µM), usual class: inhibitors | 76,000 tested, 2.5% active; note: nearly all actives have a fitted effect of over 65% in size
Target sequence (P08659 whole entry, looked up): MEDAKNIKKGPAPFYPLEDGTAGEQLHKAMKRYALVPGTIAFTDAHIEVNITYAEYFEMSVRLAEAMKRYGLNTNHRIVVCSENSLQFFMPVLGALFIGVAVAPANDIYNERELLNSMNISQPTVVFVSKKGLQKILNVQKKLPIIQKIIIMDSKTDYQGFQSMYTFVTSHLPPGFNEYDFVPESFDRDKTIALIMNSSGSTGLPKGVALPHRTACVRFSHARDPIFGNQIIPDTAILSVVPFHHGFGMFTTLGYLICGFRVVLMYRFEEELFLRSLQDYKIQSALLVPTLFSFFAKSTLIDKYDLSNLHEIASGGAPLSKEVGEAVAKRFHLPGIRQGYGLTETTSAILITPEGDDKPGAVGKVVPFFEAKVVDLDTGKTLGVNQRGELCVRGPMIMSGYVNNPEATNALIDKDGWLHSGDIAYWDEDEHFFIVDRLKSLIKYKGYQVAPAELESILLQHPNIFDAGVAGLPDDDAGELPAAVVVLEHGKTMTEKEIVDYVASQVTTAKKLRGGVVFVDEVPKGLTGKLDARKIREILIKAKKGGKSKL
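Luminescence read by CCD imaging after purified firefly luciferase (10nM final) was added to substrate buffer holding 10uM D-luciferin and 10uM ATP, pH 7.5, pre-dosed with compound.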
3T3 cytotox: NIH 3T3 cell cytotoxicity; Potency, µM (top dose mostly 96.7 µM), actives largely listed as inhibitors; NIH 3T3 viability, CellTiter-Glo ATP luminescence, 48-72 h; 94,000 tested, 4.3% active; AID 1345082; note: nearly all actives have a fitted effect of over 55% in size
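Luminescent ATP readout (CellTiter-Glo, 10 min RT) after 48 or 72 hr compound exposure of NIH 3T3 cells seeded at 400 cells/well in 1536-well format; quantitative HTS.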
HEK cytotox: kills HEK 293 cells | 94,000 tested, 6.6% active | Potency, µM (titrated, usually from 115 µM), actives largely listed as inhibitors | HEK 293 viability, ATP luminescence (CellTiter-Glo), 48-72 h; note: nearly all actives have a fitted effect of over 60% in size
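HEK 293 seeded at 250 cells/well receive compound via pintool. After 48 or 72 hr at 37 degree Celsius, 5% CO2 and 95% humidity, CellTiter-Glo is dispensed and luminescence read following 10 min at room temperature.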
Numbers stand for hits; – = inactive; ? = inconclusive; · = not tested or not shown; ! = a repeat was not active. Compounds with a hit are over-represented: about 11% of the library has one in this group of screens. Unless noted, calls come from the whole dose curve; as a rule, active = well fitted curve in the direction sought with a large enough effect; inconclusive = small, poorly fitted or top-dose-only effect, or another doubt; inactive = no such curve, though single readings can be large; an effect the other way counts as inactive or inconclusive.

SMILES | hNpr1 antagonist | Luciferase inh | 3T3 cytotox | HEK cytotox
O=C(c1cc(-c2cccc(C(F)(F)F)c2)c2nncn2n1)N1CCC(N2CCCCC2)CC1 | · | · | – | ?
Cc1cc(CN(C)C(=O)c2cc(CN3CCC(Cc4ccccc4)CC3)on2)n[nH]1 | – | – | – | ?
COc1ccc(CN2Cc3cc(NC(=O)Cc4ccc(F)cc4)ccc3OC(C)C2=O)cc1 (configuration not stated) | – | – | ? | 39.8µM
Cc1cccc(-c2nc3ccc(C(=O)NC4CCCCCC4)cc3o2)n1 | · | · | ? | 79.4µM
CCOc1ccc(CC(=O)NC2CCCN(c3cc(-c4ccc(F)cc4)[nH]n3)C2)cc1OCC (configuration not stated) | – | – | ? | ?
CSc1cccc(NC(=O)c2ccc3c(c2)N(C)C2CCCCCN2C3=O)c1 (configuration not stated) | – | ? | 32µM | 18µM
CN(Cc1ccc(-c2ccccc2)cc1)C(=O)c1ccc(F)cc1 | – | – | ? | 71µM
Cc1c(Cl)cccc1NC(=O)C[C@H]1NC(=O)c2ccccc2NC1=O | – | – | ? | 45µM
CN1CCN(C(=O)c2cc(-c3cccc(F)c3)nc3c2cnn3C)CC1 | · | · | ? | –
COc1cc(C)c2c(c1C)C[C@H](C(C)C(=O)NCc1cccs1)CC2 (some centres not stated) | – | – | 35.5µM | ?
Cc1cc(=O)n(CC(=O)Nc2ccc(C(C)C)cc2)c(N2CCN(c3ccccc3)CC2)n1 | – | – | 31.6µM | ?
CC(=O)Nc1ccc(CN2C(=O)OC3(CCN(Cc4ccc(C#N)cc4)CC3)C2(C)c2ccccc2)cc1 (configuration not stated) | – | – | – | ?
O=C(Nc1ccccc1Cl)N1CCCC2(C1)Nc1cccnc1NC2=NC1CCCC1 (configuration not stated) | – | – | 45µM | ?
O=C(Nc1ccc2ncnc(N3CCCCC3)c2c1)c1c(F)cccc1Cl | – | – | ? | 50µM
CCCn1ncc(NC(=O)c2cccc(CN3CCC[C@@H]3COC)c2)n1 | – | ? | – | –
O=C(NC1CCOC1)C1CCN(c2nccc(Nc3ccccc3F)n2)CC1 (configuration not stated) | · | · | – | –
Cc1cc(C)n(Cc2ccc(C(=O)NCC3CCCCC(=O)N3)o2)n1 (configuration not stated) | · | · | – | –
O=C1CC2(CCN(C(=O)C3CCCN3C(=O)c3ccccc3Cl)CC2)Oc2ccccc2N1 (configuration not stated) | · | · | – | –
COc1cccc(NC(=O)C2CCCN(Cc3ccncc3)CCC(=O)NCC2)c1 (configuration not stated) | – | – | – | –
COC(=O)CNC(=O)c1ccc(-c2ccc(OC)nn2)cc1Cl | · | · | – | –
O=c1n(CCN2CCCN([S+](=O)([O-])c3cccs3)CC2)nc2n1CCCC2 | · | · | – | –
COc1cccc(-c2cc(-c3cccnc3)c3cncn3c2)c1OC | – | 50µM | ? | ?
COc1ccc(-c2noc(-c3ncn4c3COC(c3ccc(F)cc3)C4)n2)c(OC)c1 (configuration not stated) | – | – | 32µM | 35µM
COCCN1C(=O)c2ccccc2C(C(=O)Nc2nc3ccccc3[nH]2)C12CCCC2 (configuration not stated) | – | – | – | –
O=C(Nc1ccc2c(N3CCCC3)ncnc2c1)c1ccccc1Cl | – | ? | 25µM | ?
SMILES | hNpr1 antagonist | Luciferase inh | 3T3 cytotox | HEK cytotox
CC(C)(C)C(=O)N1CCCC(C(=O)N2CCC(N3CCOC3=O)CC2)C1 (configuration not stated) | · | · | – | –
CCN1c2cc(C(=O)Nc3cccc(Br)c3)ccc2C(=O)N2CCCCC21 (configuration not stated) | – | – | 17.8µM | 17.8µM
O=C(O)C1(c2ccccc2)CCN(S(=O)(=O)c2ccccc2)CC1 | · | · | 79µM | –
Cc1noc(C)c1[S+](=O)([O-])NC1CCCN(Cc2ccc(-c3cncnc3)cc2)C1 (configuration not stated) | · | · | – | ?
Cc1ccc(CC(=O)N2CCc3cn(C)c4cccc(c34)C2)cc1 | – | – | ? | 79µM
COc1ccc(CNC(=O)c2noc(-c3ccc4c(c3)OCO4)n2)cc1 | – | 32µM | ? | ?
Fc1ccc(Nc2cnc3ccc(-c4ccccc4)nn23)cc1 | – | – | 79µM | 100µM
Cc1ccc(C(=O)NC2CCN(c3ccc4nnc(C5CC5)n4n3)C2)cc1 (configuration not stated) | · | · | – | –
CN1CC2(CCN(C(=O)CC3CCCC3)CC2)CC1CN1CCOCC1 (configuration not stated) | · | · | – | –
COC(=O)N1CCc2nc(C3CC3)nc(-c3ccc(O)cc3)c2CC1 | · | · | – | –
O=C(NCCc1ccncc1)c1coc(COc2ccc(F)cc2Cl)n1 | – | – | ? | 32µM
O=C(c1ccsc1)N1CCCn2cc(-c3ccccc3)nc21 | – | 40µM | – | ?
COc1ccccc1-n1c(=O)c(C(=O)N2CCN([S+](=O)([O-])c3cccc(C(F)(F)F)c3)CC2)nc2cccnc21 | · | · | ? | –
Cc1noc2c(NC(C)C)cc(-c3cccnc3)nc12 | – | – | 40µM | –
Cc1ccc2nc(CO[C@H]3CN(Cc4cn(C)c5ccccc45)C[C@H]3F)[nH]c2c1 | ? | – | 79µM | 89µM
O=C(NC1CCN(c2cc(-c3ccc(Cl)cc3)[nH]n2)C1)c1ccc2cc[nH]c2c1 (configuration not stated) | – | – | ? | ?
COCCn1c(=O)c(C(=O)NCc2ccc(Cl)cc2)nc2cccnc21 | · | · | – | ?
Cn1nccc1CN1CCCC2(COc3ccccc3C(=O)N2)C1 (configuration not stated) | ? | – | 8.9µM | 28µM
CC1=C[C@@H](CN)[C@H](C(C)C)C[C@H]1Cc1nc2ccc(F)cc2[nH]1 | – | – | 100µM | 79.4µM
CCC1Oc2ccc(NS(=O)(=O)c3ccc(C)c(F)c3)cc2CN(Cc2ccc(OC)cc2)C1=O (configuration not stated) | – | – | 25µM | ?
O=c1cc(N2CCOCC2)oc2c(-c3ccccc3F)nccc12 | – | – | 8.91µM | ?
COc1ccc(CN2CCC3(CC2)C(=NC2CCCCC2)NC(=O)N3c2cc(F)cc(F)c2)cc1 | · | · | – | –
CN(C)C[C@@H]1CN(C2CCOCC2)C[C@H]1NC(=O)c1ccc(F)c(Cl)c1 | – | – | ? | 79.4µM
O=C1[C@H]2CC[C@H](CN(Cc3cccc(N4CCOCC4)c3)C2)N1CC1CCC1 | – | – | – | ?
COc1cccc(C(=O)NC2CCN(C(=O)c3ccc(-c4cncnc4)cc3)CC2)c1 | · | · | – | –
COC(=O)[C@@H]1Cc2c([nH]c3ccccc23)[C@H]2C[C@H](NC[C@H]3CCCO3)C[C@@H](c3ccccc3F)N21 | – | – | 35.5µM | ?
O=c1ncn(CC2CC2)c2ccc(-c3ccc(Cl)cc3)nc12 | – | – | ? | –
